# Source: paper PMC7862700, “An all-to-all approach to the identification of sequence-specific readers for epigenetic DNA modifications on cytosine”
# What was measured:
# Assay in all cases: DAPPL (digital affinity profiling via proximity ligation, sequencing); 10 mM Tris-HCl pH 7.5, 50 mM NaCl, 1 mM DTT, 4% glycerol, room temperature, 30 min; GST-TFs on glutathione beads, 16-mer random dsDNA library, 0.1% formaldehyde crosslink after washing; high values mean tight binding
# FEV = target: T1, FEV (Homo sapiens, UniProt Q99581 1-238); details: protein: recombinant; tags: N-terminal GST; dsDNA, one strand shown
# T1 sequence: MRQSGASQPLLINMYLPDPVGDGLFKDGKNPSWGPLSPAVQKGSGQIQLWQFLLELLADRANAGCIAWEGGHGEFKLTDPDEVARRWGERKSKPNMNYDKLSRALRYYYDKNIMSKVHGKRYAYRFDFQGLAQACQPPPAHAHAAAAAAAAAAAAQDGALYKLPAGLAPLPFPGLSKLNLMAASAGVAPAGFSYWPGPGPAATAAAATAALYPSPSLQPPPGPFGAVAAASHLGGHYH
# How it was run: (§1)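 Human transcription factors carrying a GST fusion were produced in yeast, bound to glutathione beads, tagged with DNA barcodes and pooled together with a tag-only sample. Each pool was held with 200 nmole of a random double-stranded 16-mer DNA library in Tris/NaCl/DTT/glycerol buffer for 30 min at room temperature, then washed, crosslinked in 0.1% formaldehyde, proximity-ligated with BsaI/T4 ligase (1 h, 37 °C), PCR-amplified and sequenced on an Illumina NextSeq500. Binding signal is the read frequency of each hexamer for a given factor divided by its frequency in the tag-only sample.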
# ETV5 = ETV5 (Homo sapiens, UniProt P41161 1-510); details: protein: recombinant; tags: N-terminal GST; dsDNA, one strand shown
# How it was run: as §1
# HSF1 = HSF1 (Homo sapiens, UniProt Q00613 1-529); details: protein: recombinant; tags: N-terminal GST; chain copies: 3; dsDNA, one strand shown
# How it was run: as §1
# SPIC = target: T2, SPIC (Homo sapiens, UniProt Q8N5J4 1-248); details: protein: recombinant; tags: N-terminal GST; dsDNA, one strand shown
# T2 sequence: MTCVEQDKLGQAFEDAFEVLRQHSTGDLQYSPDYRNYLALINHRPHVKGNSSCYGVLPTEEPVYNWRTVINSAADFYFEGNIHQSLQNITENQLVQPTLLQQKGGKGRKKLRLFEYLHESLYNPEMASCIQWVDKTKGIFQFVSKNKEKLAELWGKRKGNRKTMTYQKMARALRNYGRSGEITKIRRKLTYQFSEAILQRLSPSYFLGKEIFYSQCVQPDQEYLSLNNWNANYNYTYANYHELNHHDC
# How it was run: as §1
# ELF4 = ELF4 (Homo sapiens, UniProt Q99607 1-663); details: protein: recombinant; tags: N-terminal GST; dsDNA, one strand shown
# How it was run: as §1
# ELK4 = target: T3, ELK4 (Homo sapiens, UniProt P28324-2 1-405); details: protein: recombinant; tags: N-terminal GST; dsDNA, one strand shown
# T3 sequence: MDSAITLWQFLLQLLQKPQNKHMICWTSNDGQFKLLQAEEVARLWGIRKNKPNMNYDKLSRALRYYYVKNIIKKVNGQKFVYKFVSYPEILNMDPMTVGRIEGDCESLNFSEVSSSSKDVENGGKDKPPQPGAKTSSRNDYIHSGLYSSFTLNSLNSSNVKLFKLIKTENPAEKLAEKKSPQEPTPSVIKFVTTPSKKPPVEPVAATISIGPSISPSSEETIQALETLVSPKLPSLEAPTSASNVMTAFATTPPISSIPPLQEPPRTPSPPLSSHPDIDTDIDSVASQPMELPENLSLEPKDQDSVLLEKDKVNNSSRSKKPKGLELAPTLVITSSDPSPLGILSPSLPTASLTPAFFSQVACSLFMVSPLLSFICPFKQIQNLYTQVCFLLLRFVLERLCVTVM
# How it was run: as §1
# ETV2 = target: T4, ETV2 (Homo sapiens, UniProt O00321 1-342); details: protein: recombinant; tags: N-terminal GST; dsDNA, one strand shown
# T4 sequence: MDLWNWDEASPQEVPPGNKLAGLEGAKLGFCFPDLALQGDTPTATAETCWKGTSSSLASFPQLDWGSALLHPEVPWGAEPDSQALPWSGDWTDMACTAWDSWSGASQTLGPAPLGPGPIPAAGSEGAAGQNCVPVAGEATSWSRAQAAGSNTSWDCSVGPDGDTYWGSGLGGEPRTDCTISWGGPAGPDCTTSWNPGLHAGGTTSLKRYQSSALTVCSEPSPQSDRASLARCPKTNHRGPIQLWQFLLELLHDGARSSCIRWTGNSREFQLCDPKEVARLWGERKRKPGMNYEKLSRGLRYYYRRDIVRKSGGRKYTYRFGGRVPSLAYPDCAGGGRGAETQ
# How it was run: as §1
# ELF3 = target: T5, ELF3 (Homo sapiens, UniProt P78545 1-371); details: protein: recombinant; tags: N-terminal GST; dsDNA, one strand shown
# T5 sequence: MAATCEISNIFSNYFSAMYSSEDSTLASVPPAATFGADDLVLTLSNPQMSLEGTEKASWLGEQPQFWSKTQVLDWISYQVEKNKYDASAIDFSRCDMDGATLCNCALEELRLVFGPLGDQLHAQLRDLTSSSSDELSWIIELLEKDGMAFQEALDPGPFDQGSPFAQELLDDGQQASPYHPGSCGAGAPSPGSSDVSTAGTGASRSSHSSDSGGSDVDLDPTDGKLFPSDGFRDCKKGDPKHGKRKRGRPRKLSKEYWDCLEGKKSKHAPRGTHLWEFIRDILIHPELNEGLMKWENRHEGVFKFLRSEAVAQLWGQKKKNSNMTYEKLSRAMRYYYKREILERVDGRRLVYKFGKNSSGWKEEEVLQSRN
# How it was run: as §1
# CRX = CRX (Homo sapiens, UniProt O43186 1-299); details: protein: recombinant; tags: N-terminal GST; dsDNA, one strand shown
# How it was run: as §1
# ETV1 = ETV1 (Homo sapiens, UniProt P50549 1-477); details: protein: recombinant; tags: N-terminal GST; dsDNA, one strand shown
# How it was run: as §1
# ERF = target: T6, ERF (Homo sapiens, UniProt P50548 1-548); details: protein: recombinant; tags: N-terminal GST; dsDNA, one strand shown
# T6 sequence: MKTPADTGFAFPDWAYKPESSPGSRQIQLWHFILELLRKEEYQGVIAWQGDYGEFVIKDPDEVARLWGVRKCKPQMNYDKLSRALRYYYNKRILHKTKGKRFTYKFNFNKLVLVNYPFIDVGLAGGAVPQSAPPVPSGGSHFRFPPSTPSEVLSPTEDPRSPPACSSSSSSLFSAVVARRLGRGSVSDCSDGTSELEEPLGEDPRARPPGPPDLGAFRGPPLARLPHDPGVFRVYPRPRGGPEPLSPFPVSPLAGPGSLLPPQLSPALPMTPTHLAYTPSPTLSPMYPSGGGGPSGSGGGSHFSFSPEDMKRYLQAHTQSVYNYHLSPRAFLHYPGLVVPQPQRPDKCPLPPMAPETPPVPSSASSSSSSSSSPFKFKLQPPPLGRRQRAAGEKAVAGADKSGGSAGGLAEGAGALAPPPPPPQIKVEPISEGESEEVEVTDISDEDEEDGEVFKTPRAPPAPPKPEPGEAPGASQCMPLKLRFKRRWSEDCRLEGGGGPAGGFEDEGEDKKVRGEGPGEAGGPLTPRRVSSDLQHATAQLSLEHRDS
# How it was run: as §1
# ETV3L = target: T7, ETV3L (Homo sapiens, UniProt Q6ZN32 1-361); details: protein: recombinant; tags: N-terminal GST; dsDNA, one strand shown
# T7 sequence: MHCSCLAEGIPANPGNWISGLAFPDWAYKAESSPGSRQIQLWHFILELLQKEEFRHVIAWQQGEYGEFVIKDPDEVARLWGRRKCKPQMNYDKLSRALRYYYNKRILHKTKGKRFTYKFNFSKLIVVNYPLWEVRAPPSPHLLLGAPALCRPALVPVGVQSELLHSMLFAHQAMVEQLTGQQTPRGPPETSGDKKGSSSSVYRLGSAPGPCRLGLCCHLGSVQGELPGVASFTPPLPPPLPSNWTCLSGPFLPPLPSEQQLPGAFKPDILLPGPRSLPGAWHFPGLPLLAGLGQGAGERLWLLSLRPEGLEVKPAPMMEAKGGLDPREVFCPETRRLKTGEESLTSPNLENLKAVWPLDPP
# How it was run: as §1
# ETS2 = target: T8, ETS2 (Homo sapiens, UniProt P15036 1-469); details: protein: recombinant; tags: N-terminal GST; dsDNA, one strand shown
# T8 sequence: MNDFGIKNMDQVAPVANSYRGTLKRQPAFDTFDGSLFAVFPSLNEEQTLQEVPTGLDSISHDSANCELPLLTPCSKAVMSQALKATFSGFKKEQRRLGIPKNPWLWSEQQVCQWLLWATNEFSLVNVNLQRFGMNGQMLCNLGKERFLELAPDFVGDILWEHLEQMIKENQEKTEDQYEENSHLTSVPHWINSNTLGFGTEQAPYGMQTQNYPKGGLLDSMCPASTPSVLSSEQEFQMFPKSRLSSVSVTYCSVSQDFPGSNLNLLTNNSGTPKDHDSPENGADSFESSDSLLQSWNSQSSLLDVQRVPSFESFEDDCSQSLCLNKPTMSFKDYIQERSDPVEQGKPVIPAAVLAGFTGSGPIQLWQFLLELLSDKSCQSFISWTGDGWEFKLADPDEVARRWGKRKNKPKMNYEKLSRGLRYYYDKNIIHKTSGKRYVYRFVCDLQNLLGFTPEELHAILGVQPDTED
# How it was run: as §1
# SPDEF = target: T9, SPDEF (Homo sapiens, UniProt O95238 1-335); details: protein: recombinant; tags: N-terminal GST; dsDNA, one strand shown
# T9 sequence: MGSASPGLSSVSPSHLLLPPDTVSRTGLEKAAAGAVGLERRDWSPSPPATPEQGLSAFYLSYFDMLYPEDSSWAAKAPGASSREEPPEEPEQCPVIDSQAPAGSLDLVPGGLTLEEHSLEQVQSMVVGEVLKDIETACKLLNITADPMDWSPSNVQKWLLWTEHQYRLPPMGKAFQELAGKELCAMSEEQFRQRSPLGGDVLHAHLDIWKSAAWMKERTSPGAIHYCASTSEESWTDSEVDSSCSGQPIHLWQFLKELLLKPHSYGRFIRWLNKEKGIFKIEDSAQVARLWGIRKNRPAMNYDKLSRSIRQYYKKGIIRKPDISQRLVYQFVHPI
# How it was run: as §1
# ETV7 = target: T10, ETV7 (Homo sapiens, UniProt Q9Y603 1-341); details: protein: recombinant; tags: N-terminal GST; dsDNA, one strand shown
# T10 sequence: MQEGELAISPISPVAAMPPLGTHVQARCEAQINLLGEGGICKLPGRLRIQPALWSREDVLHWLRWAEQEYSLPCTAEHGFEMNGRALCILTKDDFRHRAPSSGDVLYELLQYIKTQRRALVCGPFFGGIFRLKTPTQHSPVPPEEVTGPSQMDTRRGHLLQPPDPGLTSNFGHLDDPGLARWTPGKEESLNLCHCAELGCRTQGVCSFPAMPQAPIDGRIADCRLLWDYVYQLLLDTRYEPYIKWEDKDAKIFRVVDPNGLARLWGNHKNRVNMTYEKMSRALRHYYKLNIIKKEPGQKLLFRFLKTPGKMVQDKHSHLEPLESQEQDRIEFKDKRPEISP
# How it was run: as §1
# ELF5 = target: T11, ELF5 (Homo sapiens, UniProt Q9UKW6-2 1-255); details: protein: recombinant; tags: N-terminal GST; dsDNA, one strand shown
# T11 sequence: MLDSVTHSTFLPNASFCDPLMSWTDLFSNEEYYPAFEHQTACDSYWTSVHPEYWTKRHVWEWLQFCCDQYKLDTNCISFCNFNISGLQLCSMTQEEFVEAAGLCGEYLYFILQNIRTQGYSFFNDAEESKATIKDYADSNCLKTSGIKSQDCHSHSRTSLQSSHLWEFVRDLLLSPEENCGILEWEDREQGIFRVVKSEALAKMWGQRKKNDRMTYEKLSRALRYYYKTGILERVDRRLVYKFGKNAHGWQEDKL
# How it was run: as §1
# ETV3 = target: T12, ETV3 (Homo sapiens, UniProt P41162-2 1-143); details: protein: recombinant; tags: N-terminal GST; dsDNA, one strand shown
# T12 sequence: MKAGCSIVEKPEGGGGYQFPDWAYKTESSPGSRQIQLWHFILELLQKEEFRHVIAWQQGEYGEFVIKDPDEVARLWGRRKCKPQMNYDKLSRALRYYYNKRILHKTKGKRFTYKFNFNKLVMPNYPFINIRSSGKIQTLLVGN
# How it was run: as §1
# ETV6 = ETV6 (Homo sapiens, UniProt P41212 1-452); details: protein: recombinant; tags: N-terminal GST; dsDNA, one strand shown
# How it was run: as §1
# Chain of HSF1 (Q00613 whole entry): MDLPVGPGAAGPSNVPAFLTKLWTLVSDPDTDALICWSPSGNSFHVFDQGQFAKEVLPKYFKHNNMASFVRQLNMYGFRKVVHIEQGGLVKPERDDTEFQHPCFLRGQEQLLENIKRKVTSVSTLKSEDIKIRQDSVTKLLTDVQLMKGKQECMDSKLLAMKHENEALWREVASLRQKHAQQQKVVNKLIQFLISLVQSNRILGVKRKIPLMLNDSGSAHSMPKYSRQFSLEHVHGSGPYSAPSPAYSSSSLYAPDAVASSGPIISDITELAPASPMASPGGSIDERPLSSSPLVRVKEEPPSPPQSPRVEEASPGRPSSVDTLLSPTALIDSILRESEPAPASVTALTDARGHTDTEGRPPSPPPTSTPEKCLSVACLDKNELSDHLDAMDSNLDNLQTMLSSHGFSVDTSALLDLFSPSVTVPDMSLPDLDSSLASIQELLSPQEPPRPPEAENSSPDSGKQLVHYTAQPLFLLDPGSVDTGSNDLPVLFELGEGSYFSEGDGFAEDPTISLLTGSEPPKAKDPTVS
# Chain of ETV1 (P50549 whole entry): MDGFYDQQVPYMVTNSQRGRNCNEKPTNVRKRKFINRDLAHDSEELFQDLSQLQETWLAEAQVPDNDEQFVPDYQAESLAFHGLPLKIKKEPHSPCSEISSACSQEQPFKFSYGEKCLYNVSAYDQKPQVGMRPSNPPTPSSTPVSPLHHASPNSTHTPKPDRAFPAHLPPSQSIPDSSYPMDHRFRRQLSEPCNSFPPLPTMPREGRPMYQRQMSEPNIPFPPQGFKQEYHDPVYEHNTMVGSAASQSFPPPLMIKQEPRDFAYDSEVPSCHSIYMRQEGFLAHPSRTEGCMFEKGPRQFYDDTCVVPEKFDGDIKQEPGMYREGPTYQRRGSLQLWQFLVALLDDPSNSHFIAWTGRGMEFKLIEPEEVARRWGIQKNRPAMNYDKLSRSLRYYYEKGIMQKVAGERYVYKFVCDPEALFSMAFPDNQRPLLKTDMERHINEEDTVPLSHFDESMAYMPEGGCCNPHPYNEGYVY
# Chain of CRX (O43186 whole entry): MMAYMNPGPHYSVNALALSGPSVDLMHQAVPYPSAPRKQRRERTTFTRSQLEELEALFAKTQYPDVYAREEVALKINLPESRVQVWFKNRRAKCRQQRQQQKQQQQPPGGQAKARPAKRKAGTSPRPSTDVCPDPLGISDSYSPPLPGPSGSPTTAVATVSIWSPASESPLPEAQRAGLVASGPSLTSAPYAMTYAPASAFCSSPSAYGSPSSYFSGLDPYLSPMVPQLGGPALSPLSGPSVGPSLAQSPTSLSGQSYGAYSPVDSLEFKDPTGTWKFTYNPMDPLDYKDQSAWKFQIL
# Chain of ETV5 (P41161 whole entry): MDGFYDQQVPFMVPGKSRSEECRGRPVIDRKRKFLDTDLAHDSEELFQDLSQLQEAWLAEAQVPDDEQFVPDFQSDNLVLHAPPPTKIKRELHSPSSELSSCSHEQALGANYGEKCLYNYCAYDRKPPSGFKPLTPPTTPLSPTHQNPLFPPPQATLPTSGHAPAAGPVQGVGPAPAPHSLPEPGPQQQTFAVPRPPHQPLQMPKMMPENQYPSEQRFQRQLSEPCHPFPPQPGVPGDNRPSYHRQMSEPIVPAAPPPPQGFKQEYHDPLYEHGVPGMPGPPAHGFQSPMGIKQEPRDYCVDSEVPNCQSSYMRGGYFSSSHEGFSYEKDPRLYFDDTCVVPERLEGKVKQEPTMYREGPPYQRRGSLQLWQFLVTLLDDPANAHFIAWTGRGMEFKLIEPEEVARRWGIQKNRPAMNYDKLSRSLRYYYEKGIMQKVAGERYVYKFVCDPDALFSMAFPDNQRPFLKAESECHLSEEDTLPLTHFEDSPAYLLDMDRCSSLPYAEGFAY
# Chain of ETV6 (P41212 whole entry): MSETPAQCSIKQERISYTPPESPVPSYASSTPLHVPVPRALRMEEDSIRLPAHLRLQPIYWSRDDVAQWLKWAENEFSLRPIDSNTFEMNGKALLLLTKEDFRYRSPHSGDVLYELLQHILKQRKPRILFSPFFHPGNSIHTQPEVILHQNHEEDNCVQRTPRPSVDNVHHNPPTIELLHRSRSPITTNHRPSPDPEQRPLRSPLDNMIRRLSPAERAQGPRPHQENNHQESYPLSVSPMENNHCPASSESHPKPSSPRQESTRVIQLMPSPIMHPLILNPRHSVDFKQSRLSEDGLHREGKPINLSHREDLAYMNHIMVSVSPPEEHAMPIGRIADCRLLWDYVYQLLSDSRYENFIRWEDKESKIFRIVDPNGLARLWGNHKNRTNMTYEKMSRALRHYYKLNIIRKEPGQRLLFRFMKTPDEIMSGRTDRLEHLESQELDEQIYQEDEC
# Chain of ELF4 (Q99607 whole entry): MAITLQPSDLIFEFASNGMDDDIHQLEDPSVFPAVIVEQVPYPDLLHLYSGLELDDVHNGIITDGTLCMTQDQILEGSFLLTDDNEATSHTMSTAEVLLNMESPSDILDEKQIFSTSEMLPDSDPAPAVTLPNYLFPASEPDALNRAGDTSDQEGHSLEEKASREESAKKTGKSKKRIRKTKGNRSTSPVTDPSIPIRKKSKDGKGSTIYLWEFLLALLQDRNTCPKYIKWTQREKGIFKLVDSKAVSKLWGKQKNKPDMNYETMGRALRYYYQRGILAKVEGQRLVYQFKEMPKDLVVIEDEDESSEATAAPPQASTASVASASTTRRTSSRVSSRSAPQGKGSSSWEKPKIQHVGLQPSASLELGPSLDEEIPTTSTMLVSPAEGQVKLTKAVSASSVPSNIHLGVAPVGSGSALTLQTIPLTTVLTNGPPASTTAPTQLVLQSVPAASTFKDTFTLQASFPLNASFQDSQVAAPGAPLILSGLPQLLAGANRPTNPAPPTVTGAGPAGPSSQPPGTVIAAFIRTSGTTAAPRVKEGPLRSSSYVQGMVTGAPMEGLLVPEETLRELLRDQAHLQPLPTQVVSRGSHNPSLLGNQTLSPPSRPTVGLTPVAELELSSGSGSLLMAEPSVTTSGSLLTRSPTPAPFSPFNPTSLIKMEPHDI
sequence,measurement,setting,value
GGTATT,binding signal,FEV,"1.1 fold enrichment (6-mer frequency, TF over GST control)"
same,binding signal,ETV5,"1.16 fold enrichment (6-mer frequency, TF over GST control)"
same,binding signal,HSF1,"1.39 fold enrichment (6-mer frequency, TF over GST control)"
same,binding signal,SPIC,"1.14 fold enrichment (6-mer frequency, TF over GST control)"
same,binding signal,ELF4,"1.12 fold enrichment (6-mer frequency, TF over GST control)"
same,binding signal,ELK4,"1.14 fold enrichment (6-mer frequency, TF over GST control)"
same,binding signal,ETV2,"1.12 fold enrichment (6-mer frequency, TF over GST control)"
same,binding signal,ELF3,"1.1 fold enrichment (6-mer frequency, TF over GST control)"
same,binding signal,CRX,"1.66 fold enrichment (6-mer frequency, TF over GST control)"
same,binding signal,ETV1,"1.16 fold enrichment (6-mer frequency, TF over GST control)"
same,binding signal,ERF,"1.2 fold enrichment (6-mer frequency, TF over GST control)"
same,binding signal,ETV3L,"1.18 fold enrichment (6-mer frequency, TF over GST control)"
same,binding signal,ETS2,"1.2 fold enrichment (6-mer frequency, TF over GST control)"
same,binding signal,SPDEF,"1.27 fold enrichment (6-mer frequency, TF over GST control)"
same,binding signal,ETV7,"1.24 fold enrichment (6-mer frequency, TF over GST control)"
same,binding signal,ELF5,"1.16 fold enrichment (6-mer frequency, TF over GST control)"
same,binding signal,ETV3,"1.12 fold enrichment (6-mer frequency, TF over GST control)"
same,binding signal,ETV6,"1.24 fold enrichment (6-mer frequency, TF over GST control)"
